According to PubChem BioAssay:
Where “and” joins values, the source holds several entries; their conditions need not be identical. Equal values may be shown once. For some of these results: Measured potencies and affinities stand elsewhere. Calls of active or inactive are those of the source. Unless noted, how the calls were made is not given here.

Key:
[1] = Cy5 fluorescence interference with SSB-bound oligo, artefact control for HCV NS3 helicase inhibitor project, biochemical, NIH Clinical Collection, E. coli SSB (AID 743268)
[2] = test system: Hepatitis C virus NS3 helicase; assay: HCV NS3 helicase inhibitors, primary screen, biochemical, fluorescence polarization, NIH Clinical Collection (AID 743270); settings: NS3 helicase binding to Cy5-dT15 DNA, stronger effect = higher value, concentration not given here
[3] = target: Single-stranded DNA-binding protein (Escherichia coli (strain K12)) (UniProt P0AGE0); assay: E. coli SSB displacement from DNA, counter-screen for HCV NS3 helicase inhibitor project, biochemical, fluorescence polarization, NIH Clinical Collection (AID 743271; in the data active means inhibition above about 28%); settings: stronger effect = higher value, concentration not given here
[4] = fluorescence interference in NS3h assay format, artefact control for HCV NS3 helicase inhibitor project, biochemical, NIH Clinical Collection (AID 743272); settings: fluorescence interference counterscreen, stronger effect = lower value;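 further: HCV NS3 helicase with a Cy5 labelled single stranded DNA probe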
[5] = modulation of C. elegans fzo-1 (AID 1259413);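 further: fzo-1 mutant C. elegans worms in liquid wells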; settings: C. elegans fzo-1 modulator screen, mean read-out; stronger effect = higher value
[6] = target: NAD(+) hydrolase SARM1 (Homo sapiens) (UniProt Q6SZW1); assay: SARM1 TIR NADase inhibitors, cell lysate, NAD-Glo luminescence (AID 1508614;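 active means compound whose remaining NAD level is above about 45 nM, limit read from the data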); settings: SAM-TIR HEK293T lysate NADase, at 1 µM, stronger effect = higher value
[7] = target: Mitogen-activated protein kinase 7 (Homo sapiens) (UniProt Q13164); assay: ERK5 transactivation activators in reporter cells, primary screen, cell-based, HTS (AID 1508626;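 active means luciferase signal above three times the same-plate solvent-only control wells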;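 further: luciferase driven by Gal4-ERK5 fusion binding five Gal4 sites before minimal TATA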); settings: HeLa Gal4-ERK5 transactivation, 18 h, at 5 µM, stronger effect = higher value
[8] = viability rescue of complex I mutant cybrids, primary screen, cell-based, galactose medium, ATP luminescence (AID 1645843;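 active means z-score of at least 1.8 in each of two replicates, scored against plate mean and spread of sample wells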;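 further: positive z means more ATP and so rescue of galactose-driven cybrid death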); settings: complex I mutant cybrid cells, 72 h, stronger effect = higher value
[9] = test system: R275C/beta2Delta; assay: modulators of BK channel variants, profiling panel, selectivity assay, cell-based, U2OS BacMam, thallium flux, beta subunits (AID 1259406;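 active means thallium flux through the channel raised or lowered by more than 3 SD from vehicle-only wells, actives on both sides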;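 further: initial slope of Thallos dye fluorescence rise after thallium is added; log ratio against the mean of 0.3% DMSO vehicle wells on the same plate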); settings: at 30 µM
[10] = test system: R275C/beta4; assay: as above; settings: at 30 µM
[11] = test system: R275C/Slo1WT/beta2; assay: as above; settings: at 30 µM
[12] = polyglutamine-triggered caspase-3 activation inhibitors, cell-based (AID 1583); settings: polyglutamine-induced caspase-3 activation, cell assay; stronger effect = higher value;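 tested at 10 µM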
[13] = suppressors of polyQ aggregation in yeast, 75Q-TubU reporter (AID 1593); settings: Yeast 75Q polyglutamine aggregation reporter
[14] = rescue of polyQ-huntingtin neuronal dysfunction in worms, whole organism, C. elegans mechanosensory neurons, N-terminal huntingtin (AID 1599); settings: touch response, stronger effect = higher value
[15] = inhibitors of mitochondrial cytochrome c release, biochemical, purified mitochondria (AID 1603); settings: stronger effect = lower value;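 further: mouse liver mitochondria challenged with calcium chloride; signal normalized to the plate average as 100%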
[16] = inhibitors of polyQ protein aggregation (AID 1604); settings: polyglutamine-induced protein aggregation inhibition assay; stronger effect = higher value; tested at 2.5 µM
[17] = enhancers of glutamate uptake in motor neurons, MN-1 cell line (AID 1612); settings: MN-1 motor neuron cells, stronger effect = higher value;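 further: tested at 1 µM final; 0% = mean of DMSO vehicle wells on each plate; positive means more glutamate uptake than control and negative means less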
[18] = suppressors of polyglutamine aggregation in yeast, 75Q-TubH (AID 1616); settings: S. cerevisiae 75Q-TubH polyglutamine aggregation suppression; stronger effect = higher value
[19] = hESC survival regulators, cell-based (AID 493140); settings: human embryonic stem cell survival screen; stronger effect = higher value;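 further: cells exposed to compounds for four days before counting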

Mitogen-activated protein kinase 7 (Homo sapiens), sequence (Q13164 whole entry, looked up, the tested form may be a part): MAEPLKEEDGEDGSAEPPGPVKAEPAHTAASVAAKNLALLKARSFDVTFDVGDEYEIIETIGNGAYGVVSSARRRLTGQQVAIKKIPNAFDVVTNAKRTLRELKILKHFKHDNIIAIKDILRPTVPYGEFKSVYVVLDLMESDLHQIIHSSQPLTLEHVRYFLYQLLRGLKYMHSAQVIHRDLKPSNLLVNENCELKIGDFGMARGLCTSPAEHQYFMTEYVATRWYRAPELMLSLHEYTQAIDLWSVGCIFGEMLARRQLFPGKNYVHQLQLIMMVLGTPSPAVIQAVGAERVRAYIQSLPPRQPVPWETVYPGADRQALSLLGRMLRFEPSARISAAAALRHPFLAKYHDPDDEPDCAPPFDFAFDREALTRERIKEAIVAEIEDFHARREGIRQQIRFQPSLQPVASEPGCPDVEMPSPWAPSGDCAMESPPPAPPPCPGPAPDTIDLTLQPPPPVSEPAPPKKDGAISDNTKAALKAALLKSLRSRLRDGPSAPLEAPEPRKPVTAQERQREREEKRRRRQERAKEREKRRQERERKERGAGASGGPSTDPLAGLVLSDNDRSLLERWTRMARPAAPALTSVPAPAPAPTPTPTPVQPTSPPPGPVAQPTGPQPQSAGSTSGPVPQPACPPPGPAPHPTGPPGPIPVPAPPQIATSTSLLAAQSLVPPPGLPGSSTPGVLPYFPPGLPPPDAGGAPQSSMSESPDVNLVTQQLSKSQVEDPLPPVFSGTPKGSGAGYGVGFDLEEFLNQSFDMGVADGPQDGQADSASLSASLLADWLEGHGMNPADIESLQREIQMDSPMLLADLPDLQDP
NAD(+) hydrolase SARM1 (Homo sapiens), sequence (Q6SZW1 whole entry, looked up, the tested form may be a part): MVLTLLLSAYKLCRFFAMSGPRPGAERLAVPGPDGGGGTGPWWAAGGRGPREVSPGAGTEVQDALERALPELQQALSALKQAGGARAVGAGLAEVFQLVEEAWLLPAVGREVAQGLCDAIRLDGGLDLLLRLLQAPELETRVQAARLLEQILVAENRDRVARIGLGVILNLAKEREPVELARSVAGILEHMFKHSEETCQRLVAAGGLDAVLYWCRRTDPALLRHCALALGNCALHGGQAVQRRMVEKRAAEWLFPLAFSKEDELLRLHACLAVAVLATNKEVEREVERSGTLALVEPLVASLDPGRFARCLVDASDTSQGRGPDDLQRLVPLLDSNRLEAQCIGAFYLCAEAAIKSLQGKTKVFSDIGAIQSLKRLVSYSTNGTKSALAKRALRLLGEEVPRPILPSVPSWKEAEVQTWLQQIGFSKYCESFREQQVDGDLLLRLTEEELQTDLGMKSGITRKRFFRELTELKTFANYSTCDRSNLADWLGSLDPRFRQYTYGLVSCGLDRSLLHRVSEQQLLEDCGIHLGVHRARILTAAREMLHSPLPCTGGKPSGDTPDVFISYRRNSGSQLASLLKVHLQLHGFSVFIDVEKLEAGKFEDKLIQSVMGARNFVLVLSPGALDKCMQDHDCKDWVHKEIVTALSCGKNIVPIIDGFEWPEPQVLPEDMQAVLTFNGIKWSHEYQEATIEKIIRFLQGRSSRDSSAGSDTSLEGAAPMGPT

Structure (SMILES)	fluorescence ratio [1]	inhibition [2]	inhibition [3]	fluorescence ratio [4]	mean signal [5]	remaining NAD [6]	luciferase signal [7]	z-score [8]	log fold change Tl+ flux [9]	log fold change Tl+ flux [10]	log fold change Tl+ flux [11]	inhibition [12] [%]	score [13]	rescue above control [14]	cytochrome c release ratio [15]	inhibition of aggregation [16] [%]	glutamate uptake change [17] [%]	aggregation suppression score [18]	survival [19]
CN(CCOc1ccc(CC2SC(=O)NC2=O)cc1)c1ccccn1 (configuration not stated)	1.05 (inactive) and 0.99 (inactive)	-1.19% (inactive)	4.52% (inactive) and -0.87% (inactive)	1.01 (inactive) and 0.96 (inactive)	290 (inactive)	10 nM (inactive)	72 AU (inactive)	0.19 (inactive) and 0.27 (inactive)	0.0398 (inactive) and 0.0538 (inactive)	0.0706 (inactive) and 0.0705 (inactive)	-0.0105 (inactive) and 0.0261 (inactive)	–	–	–	–	–	–	–	–
CN1CCCC(n2nc(Cc3ccc(Cl)cc3)c3ccccc3c2=O)CC1 (configuration not stated)	1.03 (inactive)	-6.73% (inactive)	0.67% (inactive)	0.97 (inactive)	269 (inactive)	10 nM (inactive)	88 AU (inactive)	-0.51 (inactive)	-0.0285 (inactive)	0.0595 (inactive)	0.0667 (inactive)	–	–	–	–	–	–	–	–
O=S(=O)(O)CCS	0.73 (active)	-2.27% (inactive)	-2.76% (inactive)	1 (inactive)	248 (inactive)	10 nM (inactive)	20 AU (inactive)	0.905 (inactive)	-0.00238 (inactive)	0.0195 (inactive)	0.0106 (inactive)	-57.1	1.3	-8.48	0.92	75	-0.24	1.35	–
CCCNCC(O)COc1ccccc1C(=O)CCc1ccccc1 (configuration not stated)	1.02 (inactive)	-5% (inactive)	-2% (inactive)	0.99 (inactive)	272 (inactive)	10 nM (inactive)	116 AU (inactive)	-1.23 (inactive) and -1.36 (inactive) and -0.68 (inactive)	0.136 (active)	0.153 (active)	0.0285 (inactive)	-14.1	1.02	2.07	1.16	21.6	9.21	0.81	6.75 (inactive)
NS(=O)(=O)c1cc2c(cc1Cl)NC=NS2(=O)=O	0.95 (inactive)	-5% (inactive)	-1.24% (inactive)	0.94 (inactive)	245 (inactive)	10 nM (inactive)	52 AU (inactive)	0.185 (inactive) and 0.555 (inactive)	0.0235 (inactive)	0.0288 (inactive)	0.0443 (inactive)	-50.5	1.24	7.98	0.96	80.6	4.54	1.42	13.6 (inactive)
CCc1cccc2c3c([nH]c12)C(CC)(CC(=O)O)OCC3 (configuration not stated)	1.05 (inactive)	4.09% (inactive)	-2% (inactive)	1.02 (inactive)	230 (inactive)	10 nM (inactive)	164 AU (inactive)	0.63 (inactive) and -0.035 (inactive)	0.0673 (inactive)	0.0823 (inactive)	0.0472 (inactive)	10.4	1.08	-7.42	0.88	57.6	-3.42	0.918	14.8 (inactive)
